TbPYK inhibitor: qHTS of Trypanosoma Brucei Inhibitors; pyruvate kinase (Trypanosoma brucei), Q57TT1; TbPYK enzyme, Kinase-Glo Plus ATP luminescence, 45 min; Potency, µM (titrated, usually from 76.8 µM), for inactives: at the top dose activity, negative = inhibition, usual class: inhibitors; 0.12% of 410,000 active; AID 624173, 2012; also: potency is read from the fitted curve at half-maximal effect; nearly all actives have a fitted effect of over 50% in size
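Screened from lowest to highest concentration, compounds were pinned into TbPYK/substrate mixtures, and ADP (130 uM final) was added. Plates sat at room temperature for 45 min prior to Kinase-Glo Plus detection by luminescence.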
LmPK inh: qHTS Assay for Inhibitors of Leishmania Mexicana Pyruvate Kinase (LmPK); Q27686; Potency, µM (titrated, usually from 57.5 µM), for inactives: top-dose activity change, negative = inhibition, most hits filed as inhibitors; AID 1721, 2009; 0.37% of 290,000 active; purified LmPK, Kinase-Glo ATP luminescence, 1 h; also: potency is read from the fitted curve at half-maximal effect
Target sequence (Q27686 whole entry, looked up): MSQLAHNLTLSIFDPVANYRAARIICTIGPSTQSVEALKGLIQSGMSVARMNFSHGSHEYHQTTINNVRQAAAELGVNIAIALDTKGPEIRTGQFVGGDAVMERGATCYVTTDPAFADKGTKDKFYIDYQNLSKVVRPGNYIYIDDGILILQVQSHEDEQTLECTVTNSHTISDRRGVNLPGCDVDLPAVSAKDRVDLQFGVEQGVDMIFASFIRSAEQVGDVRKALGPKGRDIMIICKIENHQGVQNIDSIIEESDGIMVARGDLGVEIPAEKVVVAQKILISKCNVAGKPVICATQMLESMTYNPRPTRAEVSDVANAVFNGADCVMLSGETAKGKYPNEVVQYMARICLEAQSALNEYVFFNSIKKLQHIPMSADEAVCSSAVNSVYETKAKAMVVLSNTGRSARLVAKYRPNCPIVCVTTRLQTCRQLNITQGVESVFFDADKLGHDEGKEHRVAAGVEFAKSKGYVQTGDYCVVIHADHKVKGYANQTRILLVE
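In 50 mM imidazole pH 7.2 with 7 mM MgCl2, LmPK (0.1 nM) turned over PEP (0.5 mM) and ADP (0.1 mM) for 1 h at room temperature. Luciferase read-out of ATP.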
Vaccinia Venus: qHTS for Stage-Specific Inhibitors of Vaccinia Orthopoxvirus: Venus Reporter Primary qHTS; Potency, µM (top dose mostly 36.5 µM), for the others: top-dose activity change, negative = inhibition, hits mostly inhibitors; Vaccinia virus Venus reporter expression, fluorescence; 0.46% of 330,000 active; calls by dose curve; tested in A549 cells; also: potency is read from the fitted curve at half-maximal effect; nearly all actives have a fitted effect of over 30% in size
Vaccinia mCherry: qHTS for Stage-Specific Inhibitors of Vaccinia Orthopoxvirus: mCherry Reporter Primary qHTS; Vaccinia virus mCherry reporter infection, fluorescence; Potency, µM (series often up to 36.5 µM), without a hit: at the top dose activity change, negative = inhibition, most hits filed as inhibitors; AID 720579, 2013; 0.63% of 310,000 active; calls by dose curve; tested in A549 cells; also: potency is read from the fitted curve at half-maximal effect; nearly all actives have a fitted effect of over 35% in size
HCMV antiviral: qHTS Assay for inhibitors of the human cytomegalovirus (HCMV) | HFF cells, HCMV-luciferase reporter, 72 h; hits give low values | 4.5% of 410,000 active | activity change, negative = inhibition, % at 57.5 µM; in the data active = activity change below about -60%; inconclusive = no clear call, values can overlap the other calls; inactive = above about -39%
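Human foreskin fibroblasts infected with luciferase-reporter HCMV at MOI 1 PFU/cell, compounds at two doses. Luciferase measured 72 h post infection; normalized to buffer-only basal and Salinomycin (10uM) controls.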
An asterisk follows results filed as active; i = inactive; u = inconclusive; x = not tested or not shown; [ ] = another dose, or the depositor's remark. A selection: hits, their analogues and other compounds. The true share with any hit is near 5%. Unless noted, calls follow the shape of the dose curve; as a rule, active = well fitted curve in the direction sought with a large enough effect; inconclusive = small, poorly fitted or top-dose-only effect, or another doubt; inactive = no such curve, though single readings can be large; an effect the other way counts as inactive or inconclusive. % is scaled to controls: 0 for no effect and ±100 for the full control effect.

SMILES	TbPYK inhibitor	LmPK inh	Vaccinia Venus	Vaccinia mCherry	HCMV antiviral
O=C(NC1CCCCC1)N1CCN(Cc2ccco2)CC1	-9%	4%	1%	0%	-63*
CC(CNC(=O)c1ccc(Nc2nc3ccccc3n3nnnc23)cc1)c1ccccc1 (stereo unspecified)	3%	x	-8%[7.34 µM]	-2%[7.34 µM]	17
Cc1c(-c2ccccc2)oc2c(C(=O)N3CCN(c4ccc([N+](=O)[O-])cc4)CC3)cccc2c1=O	0%	2%	u	-28%	-61*
CCN1CCN(Cc2nnc(-c3ccc(C)cc3)o2)CC1	1%	2%	x	x	-38
COc1cc(NC(=O)c2n[nH]c(=O)c3ccccc23)cc(OC)c1	-2%	-3%	x	x	-36
O=C(NC(Nc1ncc(S(=O)(=O)c2ccc([N+](=O)[O-])cc2)s1)(C(F)(F)F)C(F)(F)F)c1ccc(Cl)cc1	-4%	5%	u	18µM*	-96*
Cc1cccc(-c2nc(NCCN(C)C)c3ccccc3n2)c1	-3%	x	-1%	-2%	u
O=S(=O)(/N=C(/NS(=O)(=O)c1ccccc1)c1ccccc1)c1ccccc1	1%	1%	-13%	i	-106*
CCCn1nnc(NC(=O)c2cc(Br)cc(Br)c2OC)n1	11%	-2%	x	x	-28
c1c2c(cc3sc(N4CCOCC4)nc13)OCCO2	u	14µM*	x	x	u
N=c1c2c(n(Cc3ccc(Cl)cc3)c3c1CCC3)CCC2	2%	-4%	u	-25%	-102*
Cc1c(NC(=O)CSc2ccc3c(c2)OCCO3)c(=O)n(-c2ccccc2)n1C	u	-6%	x	x	-10
CCOC(=O)c1c(-c2ccc(C)cc2)csc1NC(=O)C1CCCO1 (stereo unspecified)	2%	3%	-11%	i	-18
CCOC(=O)c1nn(-c2ccc(Cl)cc2)c(C)cc1=O	-1%	1%	x	x	-73*
COc1ccc(-c2ccc(SCc3cccnc3)nn2)cc1OC	-1%	9%	-10%	i	-63*
COc1ccc(-n2c(C)cc(/C=C/c3nc(O)c([N+](=O)[O-])c(=O)[nH]3)c2C)cc1	-9%	1%	2%	11%	-61*
O=C(CSc1nnnn1-c1ccc(O)cc1)Nc1cccc(S(=O)(=O)N2CCCC2)c1	-6%	12%	-10%	x	-73*
Cc1cccc2cc(C#N)c(SCC#N)nc12	9%	0%	x	x	-67*
O=C(c1ccc(F)cc1)N1CCC(c2ccccc2)C1 (stereo unspecified)	1%	0%	-20%	i	43
Cn1cc([N+](=O)[O-])c(C(=O)N/N=C/c2cc3c(cc2Br)OCO3)n1	-7%	3%	x	x	-2
CC(=O)NCC(N)C(=O)c1ccc(C)cc1 (stereo unspecified)	x	x	-20%	u	x
O=C(NCc1ccncc1)c1nc(-c2cccs2)no1	-20%	4%	9%	-10%	12
CCc1c(C)nc2ncnn2c1N1CCN(S(=O)(=O)c2ccc(OC)cc2)CC1	-5%	10%	-12%	-8%	-72*
CN1CCN(Cc2cc(COCc3ccccc3)c3cccnc3c2O)CC1	-3%	4%	u	28µM*	u
Fc1ccc(NC(=S)Nc2cccc3ccccc23)cc1F	-11%	-5%	x	x	-71*
SMILES	TbPYK inhibitor	LmPK inh	Vaccinia Venus	Vaccinia mCherry	HCMV antiviral
Cc1cccc[n+]1CC(=O)/C=C1\N(C)c2ccccc2C1(C)C	-11%	2%	49%	-1%	-95*
O=c1c2cnn(-c3ccccc3)c2nc(-c2cccs2)n1-c1cccc(Cl)c1	8%	2%	-24%	i	-76*
Cn1nc(C(F)(F)F)c(/C=N/OC(=O)c2ccccc2)c1SCc1ccc(Cl)cc1	8%	-3%	x	x	-72*
COc1cccc(-n2c(-c3ccc4[nH]c(C)c(C)c4c3)n[nH]c2=S)c1	7.9µM*	-4%	-23%	i	23
CCN(CC)CCn1c2ccccc2c2nc3ccccc3nc21	6%	-1%	x	x	-102*
Cc1ccc(Sc2cc(C(=O)NCCN(C)C)c3ccccc3n2)cc1	4%	1%	x	x	-38
Cc1nn2c(N)csc2nc1=O	x	0%	x	x	x
Cc1cc(C)cc(NC(=S)N=Nc2c(O)n(C)c3ccc(S(=O)(=O)N4CCOCC4)cc23)c1	-4%	4%	-21%	-1%	u
CCOC(=O)c1ccc(Nc2nc(C)cc(C)n2)cc1	2%	1%	2%	-12%	40
CC(=O)c1ccc(Nc2nc(=O)c3cccnc3s2)cc1	-24%	4%	-25%	u	0
Cc1ccccc1NC(=O)Nc1cc(-c2ccccc2)nn1C	0%	1%	-13%	-26%	36
COc1ccc2[nH]c3c(c2c1)CCN1C(=O)C(CC(=O)NC/C=C(\C)CCC=C(C)C)C[C@H](C(=O)N2CCOCC2)[C@@]31CCC1CCCC1 (stereo partly specified)	2%	x	u	10µM*	8
COc1ccc(CC(=O)NCc2ccc3c(c2)CCN3C(=O)c2ccc(Cl)cc2)cc1OC	3%	x	u	-12%	-67*
Cc1nnc(NC(=O)CSc2nccn2Cc2ccc(Cl)cc2)s1	-1%	x	-9%	-1%	2
COc1cc(C(C[N+](=O)[O-])c2c(N)n(C)c(=O)n(C)c2=O)ccc1O (stereo unspecified)	-1%	4%	-26%	-20%	-71*
CC(=O)Nc1cc(-c2cccc(C(=O)N(C)C)c2)cn2c(-c3ccc(F)cc3)cnc12	-3%	x	-5%	-6%	u

Source: PubChem (National Center for Advancing Translational Sciences (NCATS))
